# In PubChem BioAssay AID493185 (National Center for Advancing Translational Sciences (NCATS), 2011):
# Unmarked numbers belong to inactive results. Calls come from the whole dose curve; as a rule, active = well fitted activation curve with a large enough effect; inconclusive = small, poorly fitted or top-dose-only effect; inactive = no such curve, though single readings can be large or run the other way.
# Experiment: Counterscreen for Identifying a Potential Treatment of Ataxia-Telangiectasia: Hit Validation; note: 0% is about no effect
# Conditions: cell-free AlphaLISA/AlphaScreen artifact counterscreen, PBS only, no cells; series mostly up to 76.9 µM; activation: at the top concentration
# How it was run: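 Cell-free AlphaLISA counterscreen: compounds (up to 76.7 uM final) in PBS with detection mix of anti-pKAP1 and anti-KAP1 antibodies on donor/acceptor beads plus lysis buffer, incubated 6 hr at 25C before AlphaScreen read.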
row,Compound,activation
1,CNC(=O)Cc1csc2ccc(C)cc12,3.28%
2,COc1ccc(NCc2cc(=O)oc3cc(NC(C)=O)ccc23)cc1,-11.5%
3,Cc1cc2c(c(=O)o1)C(CCC1CCCCC1)C(C#N)=C(N)O2 (stereo not given),-17.7%
4,Cc1ccc(C(C)C)c(OCCN2CCc3ccccc3C2)c1,39.2%
5,CCOC(=O)C1=C(C)N(c2ccc(OC)cc2)C(=O)/C1=C\c1ccc(O)c(OCC)c1,-32.8%
6,COc1ccc(Oc2ncnc3c2oc2ccc(Br)cc23)cc1,-9.23%
7,CNC(=O)c1ccc(-c2cc3onc(-c4ccccc4)c3c(=O)n2C)cc1,-19.2%
8,NC(=O)c1cc2ccccc2o/c1=N/NC(=O)c1cccc(F)c1,-3.76%
9,CCOC(=O)C1=C(O)C(=O)N(Cc2ccccc2)C1,12%
10,CC(=O)Nc1ccc(NC2=C(Cl)C(=O)c3ccccc3C2=O)cc1,-32.3%
11,Cn1cc(S(=O)(=O)Nc2ccc(OC(F)(F)F)cc2)c(=O)n(C)c1=O,-11.5%
12,O=C(NC(=O)c1c(F)cccc1F)Nc1ccccc1SC(F)F,9.02%
13,O=C(c1nn2c(C(F)(F)F)cc(-c3ccc(F)cc3)nc2c1Cl)N1CCOCC1,2.26%
14,CC(=O)c1ccc([N+](=O)[O-])c(CS(=O)(=O)c2ccc(Cl)cc2)c1,-4.51%
15,Cc1nc2sc(C(N)=O)c(N)c2c2c1CCCC2,29.3%
16,Clc1cccc(Cl)c1CSc1nnc(-c2ccncc2)s1,-5.74%
17,CCOC(=O)C1CCN(C(=O)c2cc3cc(Cl)ccc3[nH]2)CC1,-3.28%
18,C[C@@H]1Cc2c(O)c(O)cc(O)c2C(=O)O1,-9.77%
19,CN(C)c1cc(Nc2ccc(O)cc2)c([N+](=O)[O-])c2nonc12,9.23%
20,O=C(O)CCC(=O)NN1C(=O)c2ccccc2NC1c1ccco1 (stereo not given),-18%

row,Compound,activation
1,N#Cc1c(-c2ccccc2)cc(-c2ccccc2)[nH]c1=O,4.51%
2,CCOC(=O)N1CCN(C(=O)CCc2nc3sc4c(c3c(=O)[nH]2)CCCC4)CC1,-5.74%
3,O=C(C(c1ccccc1)c1ccccc1)N1CC[C@@]2(O)CCCC[C@H]2C1,-23.1%
4,CCC(C)Nc1nc(N)c([N+](=O)[O-])c(NCCO)n1 (stereo not given),-7.52%
5,Cc1ccc(C(=O)Nc2sc3c(c2C(=O)O)CCCCC3)o1,-5.74%
6,CC(C)NC(=O)c1ccc(COc2ccc(C(C)(C)C)cc2)o1,10.7%
7,CN(C)S(=O)(=O)c1cccc(C(=O)N=C2N=C3C=CC(Cl)=CN3Cc3ccccc32)c1,8.46%
8,O=C1NC(NS(=O)(=O)c2ccc(Cl)cc2)(C(F)(F)F)C(=O)N1CCc1ccccc1 (stereo not given),-22.6%
9,COC(=O)N/N=C/c1ccccc1OCCOc1ccc(OC)cc1,-13.1%
10,CCOc1cccc(-c2nnc(SCC(=O)Nc3cc(C)ccc3OC)n2N)c1,-1.64%
11,Cn1c(=O)oc2cc(S(=O)(=O)N3CCc4ccccc43)ccc21,-9.02%
12,O=[N+]([O-])c1ccc(F)cc1F,-4.1%
13,CC1=C/C(=C\C=C(C#N)C#N)N(C)c2ccccc21,36.9%
14,O=C1C(Cl)=C(Nc2ccc3cn[nH]c3c2)C(=O)c2ccccc21,-29.2%
15,CSc1nc2ccccc2nc1N(C)S(=O)(=O)c1ccc(C)cc1,19.5%
16,CCOc1ccc(NC2=CC(=O)CCC2)cc1,-2.46%
17,S=c1[nH]nc(C2CCCCC2)n1/N=C/c1ccc(Br)cc1,-2.26%
18,COc1ccc(C2c3ccc(O)cc3Oc3ncn(CC(C)C)c(=N)c32)cc1 (stereo not given),-3.76%
19,CNC(=S)N(CCO)Cc1cc2cc3c(cc2[nH]c1=O)OCCO3,6.92%
20,c1ccc2c(c1)nc(Nc1ccc(N3CCCCC3)cc1)c1nncn12,-40.8%
